Compound activity: PubChem BioAssay, The Scripps Research Institute Molecular Screening Center
Hits are enriched below; roughly 3.5% of the tested compounds scored in any of these assays.
MITF primary = blocks human microphthalmia-associated transcription factor; O75030; AlphaScreen MITF homodimerization, bead proximity signal; inhibition, % at 2.6 µM; 650,000 compounds, 0.91% hits; AID 1259374; in the data active means inhibition above about 50%;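 further: 0% = vehicle wells with protein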
GPR151 ag = activates the human receptor GPR151; PathHunter beta-arrestin GPR151 cells, luminescence; activation, % at 11.2 µM; 650,000 compounds, 1% hits; in the data active means activation above about 4.9%;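 further: 0% = median of compound wells and 100% = cells with positive control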
Target sequence (Q8TDV0 whole entry, looked up): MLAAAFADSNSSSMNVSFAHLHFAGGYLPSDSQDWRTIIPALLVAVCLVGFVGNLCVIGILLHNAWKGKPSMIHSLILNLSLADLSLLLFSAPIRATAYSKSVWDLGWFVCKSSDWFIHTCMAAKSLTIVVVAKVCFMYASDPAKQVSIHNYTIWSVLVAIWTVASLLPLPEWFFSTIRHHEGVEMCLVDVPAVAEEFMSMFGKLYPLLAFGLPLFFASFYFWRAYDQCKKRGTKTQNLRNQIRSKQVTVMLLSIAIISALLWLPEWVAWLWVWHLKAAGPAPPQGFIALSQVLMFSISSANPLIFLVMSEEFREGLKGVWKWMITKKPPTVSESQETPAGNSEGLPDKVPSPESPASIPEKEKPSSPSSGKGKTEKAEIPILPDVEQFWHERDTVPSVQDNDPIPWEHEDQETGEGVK
TEAD-YAP inh = TEAD-YAP interaction inhibition; HEK-TIYL cells, TEAD-Gal4/YAP UAS-luciferase luminescence; inhibition, % at 9.12 µM; 640,000 compounds, 1.4% hits; AID 1259422; in the data active means inhibition above about 32%;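 further: 0% = median of test compound wells and 100% = reference inhibitor wells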
FBW7 act = human FBW7 E3 ligase activation, primary screen. normalized activity (activation), % at 26.1 µM. AID 1259310. AlphaScreen FBW7–phospho-cyclin E peptide binding, activator screen. 650,000 compounds, 0.13% hits. Q969H0; in the data active means normalized activity above about 1.9%;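 further: purified mutant Fbw7 with reduced substrate affinity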
* = called active by the depositor.

SMILES	MITF primary	GPR151 ag	TEAD-YAP inh	FBW7 act
Cc1ccc2nc(C3C(=O)c4ccccc4C3=O)ccc2c1	4	3	54*	0
CC(C)n1cnc2c(NC3CC3)nc(-c3ccc(C(=O)NC4CC4)cc3)nc21	18	-1	33*	0
O=c1c2ccccc2nc(SCc2nc3ccccc3[nH]2)n1-c1ccc(Cl)cc1	15	2	-7	0
CC(C)c1ccc(Nc2nccn3c(-c4ccc(O)cc4)cnc23)cc1	5	3	-10	1
C/C(CC(=O)Nc1ccc(F)cc1F)=N\NC(=O)c1ccc(O)cc1	16	-1	-17	2.1*
COc1ccc(-c2nnc(N)o2)cc1OC	3	0	3	0
CC(=O)NC1=NN(C(C)=O)C(C)(c2cccs2)S1 (configuration not stated)	1	-1	60*	0
CC(=O)Nc1ccc(Nc2cc(Nc3ccncc3)ncn2)cc1	-3	3	-5	0
O=C(Nc1nccs1)c1cc2c(s1)CCCC2	0	-10	65*	0
CCOC(=O)CC(NC(=O)Cc1ccccc1)c1ccccc1Cl (configuration not stated)	-1	-1	-1	0
COc1ccc(C(=O)Cn2c(N(CCO)CCO)nc3c2c(=O)n(C)c(=O)n3C)cc1	1	2	-7	0
O=c1oc2cc(Cl)c(O)c(Cl)c2s1	55*	-1	14	0
Cc1ccc(/C=N/NC(=O)c2ccncc2)c(O)c1	57*	-1	20	0
COc1cccc(/C=N/NC(=O)c2cc(O)c(O)c(O)c2)c1O	46	-2	8	0
O=C1Nc2ccc(Cl)cc2/C1=c1/sc2n(c1=O)CN(c1cccc(F)c1)CN=2	3	-2	2	0
CN1C(=O)c2cccc(NC(=O)c3ccc(C(C)(C)C)cc3)c2C1=O	-10	-2	-2	0
O=C(Cc1cn(-c2ccc(Nc3ccc(N4CCOCC4)cc3)nn2)c2ccccc12)NCc1ccccc1	14	-1	48*	0
COc1ccc(C2CC(=O)c3c(ccc4ccccc34)N2)cc1 (configuration not stated)	11	-1	0	0
O=C(/C=C/c1ccc([N+](=O)[O-])cc1)Nc1cccc(C(=O)c2ccc(F)cc2)c1	6	2	38*	0
Cc1ccc(S(=O)(=O)N2CCCCC2CCNC(=O)C(=O)NCc2ccccc2)cc1 (configuration not stated)	3	1	46*	0
COc1ccccc1-n1nc(C(=O)N2CCN(C)CC2)c2ccccc2c1=O	-1	-1	-4	0
CCOc1cccc(CN(C(=O)c2nc3ccc(-c4cn[nH]c4)cc3s2)C2CC2)c1	23	2	-14	0
COc1ccc(C(=O)Nc2cc(Cl)ccc2O)cc1Cl	19	0	4	0
O=C(CCl)Nc1ccc(OC(F)F)cc1	11	0	35*	0
COc1cccc(C(=O)Nc2c3c(nn2-c2ccc(C)cc2C)CSC3)c1	-10	-1	2	0
SMILES	MITF primary	GPR151 ag	TEAD-YAP inh	FBW7 act
CCOc1ccc2ccccc2c1/C=C1/SC(=O)N(CC(=O)OC)C1=O	12	-1	42*	0
CC(=O)CN1C(=O)C(=O)c2cc(Br)ccc21	24	0	10	0
Cc1ccc(Cn2ncc3c(NCCCN4CCOCC4)ncnc32)cc1	-11	0	-1	0
O=c1c2ccccc2nc(/C=C\c2cccc(C(F)(F)F)c2)n1-c1cccc([N+](=O)[O-])c1	-14	1	-1	0
O=C(Nc1ccc2c(c1)OCCO2)c1ccccc1F	8	-7	41*	0
COc1ccc(C2=NN(C(=O)c3cc(OC)c(OC)c(OC)c3)C(c3ccccc3F)C2)cc1OC (configuration not stated)	8	0	42*	0
CC(=O)OCc1cc(Cl)ccc1O	12	0	-2	0
CCOC(=O)c1ccccc1Nc1cn(C(C)=O)c2ccccc12	14	0	52*	0
Cc1nc(-c2coc3cc(O)ccc3c2=O)cs1	8	-6	34*	1
CCCOc1ccc(C2NC(=O)NC(C)=C2C(=O)OCc2ccc3c(c2)OCO3)cc1 (configuration not stated)	-11	2	55*	0
c1cnc(Nc2nc(NC3CC3)c3ncn(C4CCCCC4)c3n2)cn1	7	5	42*	0
CC(=O)Nc1ccc(Nc2nc(Nc3cnccn3)nc3c2ncn3C(C)C)cc1	0	0	41*	0
CCC1=NN(C(=O)c2ccccc2O)C(O)(c2ccccc2)C1 (configuration not stated)	1	-1	46*	0
CC1CCc2nc(NC(=O)CSc3nc4ccccc4[nH]3)sc2C1 (configuration not stated)	15	1	-2	0
O=C1NC(=S)S/C1=C/c1ccc[nH]1	13	0	49*	0
Cc1cc(C(=O)COC(=O)C2=COCCO2)c(C)n1Cc1cccs1	-2	-4	62*	0
CCCc1cc(=O)[nH]c(-n2nc(C)cc2NC(=O)C2CC2)n1	12	0	12	0
CC(C)NC(=O)C(=O)N/N=C/c1ccc(OCc2ccc(Cl)cc2)cc1	-4	-1	-6	0
COc1ccc(Br)c(C(=O)NCc2ccsc2)c1	13	1	8	1
CCOc1ccc(C(=O)Nc2ccc(OCC(=O)O)cc2)cc1	12	0	48*	0
COC(=O)c1ccc(NC(=O)N2CCC(CN3CCCCC3)CC2)cc1	1	3	-8	0
CCN(CC)c1ccc(N=Nc2ncn[nH]2)cc1	36	-1	44*	-2
C=CCc1cc(OC)ccc1OCCCCN1CCOCC1	33	-1	-2	0
Cn1c(C(=O)NCCc2ccccc2)cc2sccc21	2	-2	41*	0
O=C(Nc1cc([N+](=O)[O-])ccc1N1CCCCC1)c1ccccc1	14	-1	2	0
SMILES	MITF primary	GPR151 ag	TEAD-YAP inh	FBW7 act
c1cncc(Nc2nc(NCc3nc4ccccc4[nH]3)c3[nH]cnc3n2)c1	-8	-2	0	3.0*
C/C(=N\NC(=O)c1ccc(CN2c3cccc4cccc(c34)S2(=O)=O)cc1)c1ccco1	4	2	-2	0
O=C(CCN1C(=O)c2cccc([N+](=O)[O-])c2C1=O)Nc1ccc(Cl)c(Cl)c1	4	1	-2	0
O=[N+]([O-])c1cccc(CSc2nc3ccccc3c3nc(CCc4c[nH]c5ccccc45)nn23)c1	5	-1	-29	1
Cc1ccccc1CSc1nc(=O)n(CCCO)c2c1CCCC2	-4	-1	-1	0
COc1ccc(/C=C(/C#N)c2cccc([N+](=O)[O-])c2)c(OC)c1	15	-1	8	0
